Assay results: PubChem BioAssay (NCI)
About 79,000 compounds went through this panel and 15% of them were active in at least one assay; those are over-represented in the sample as a whole. Unmarked numbers belong to inactive results. Active and inactive are the calls of the source. Cut-off read from the data, not from the text of the source: active = growth inhibition above about 70%; inactive = the rest.

Assay: NCI Yeast Anticancer Drug Screen. Data for the cln2 rad14 strain (AID 165);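 note: 0% = growth equal to vehicle treated cultures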
Details: S. cerevisiae cln2 rad14 strain, active compounds read high
Experimental: Growth inhibition of yeast strains with defined genetic alterations is measured as a screen for potential anti-cancer activity. Selected strains with alterations in DNA damage repair or cell cycle control were exposed to compounds and growth inhibition was measured relative to vehicle treated controls. The strain used in this assay is cln2 rad14

[1] = at 5.0 µM (retest, dose inferred, filed as 0.5)
[2] = at 50.0 µM (retest, dose inferred, filed as 5.0)

Row | SMILES | growth inhibition [1] | growth inhibition [2] | growth inhibition (at 50.0 µM)
1 | O=S(=O)(c1ccc(NC(=S)NCc2ccncc2)cc1)N1CCCCC1 | 2% | 16% | 5.3%
2 | CN(C)C(=S)/N=c1\sn(C)/c(=N\C(=S)N(C)C)n1C | -27% | -36% | -75.8%
3 | Cc1[nH]nc(-c2cccnc2)c1N=NN1CCOCC1 | -2% | 80% (active) | 58.5%
4 | N#CS/C(C(Cl)=C(Cl)Cl)=C(/Cl)[N+](=O)[O-] | 99% (active) | 99% (active) | 89.5% (active)
5 | CC1CCN(CC(=O)N2c3ccccc3Sc3cc4ccccc4cc32)CC1 | -37% | -4% | 23.8%
6 | N#Cc1ccccc1[N+](=O)[O-] | -1% | 25% | 0.35%
7 | COc1cc2c(c(C3C(=O)N(C)c4ccc(Br)cc43)c1OC)OCO2 (configuration not stated) | 5% | 12% | -3.8%
8 | N#Cc1c2c(c(N=[N+]=[N-])n3c1nc1ccccc13)CCCC2 | 28% | 97% (active) | 90% (active)
9 | CC1CCC2(CC1)NC1=C(CC(C)CC1)C1=C2CC(C)CC1 (configuration not stated) | 14% | 26% | 13.2%
10 | O=C1/C(=C/c2cccc(O)c2)COc2ccccc21 | 9% | 95% (active) | 91.6% (active)
11 | Clc1cccc(C2SCc3nc4ccccc4n32)c1Cl (configuration not stated) | -17% | 97% (active) | 97.4% (active)
12 | CCC1=C(c2ccc(OC(C)=O)cc2)Cc2cc(OC(C)=O)ccc21 | -9% | 79% (active) | 4%
13 | CCC(C)Sc1nc2c([nH]1)c(=S)n(C)c(=O)n2C (configuration not stated) | -3% | 17% | 23.9%
14 | CCOC(=O)c1ccccc1NC(OCC)C(=O)c1ccccc1 (configuration not stated) (tested in a mixture with another compound) | -3% | 12% | 16.2%
